# PubChem BioAssay AID2546 (National Center for Advancing Translational Sciences (NCATS), 2010)
# About 11,000 (3.5%) of roughly 310,000 compounds were called active. Entries that show only a call come without a potency. About 8% were inconclusive and are not listed. Only a selection was taken, and actives are over-represented in it overall. A number with no mark means an inactive call. Calls come from the whole dose curve; as a rule, active = well fitted inhibition curve with a large enough effect; inconclusive = small, poorly fitted or top-dose-only effect, or effect the other way; inactive = flat fitted curve, though single readings scatter.
# Assay: VP16 counterscreen qHTS for inhibitors of ROR gamma transcriptional activity;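 note: Gal4-VP16 expression switched on by copper sulfate through the metallothionein promoter; nearly all actives have a fitted effect of over 50% in size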
# Conditions: Drosophila S2 Gal4-VP16 UAS-luciferase, luminescence, 20 h; series mostly up to 53.6 µM
# Potency is the fitted concentration of half-maximal effect.
SMILES,Potency,"activity, negative = inhibition"
O=C(N/N=C/c1ccc([N+](=O)[O-])cc1)c1c[nH]c2ccccc12,inactive,–
Cc1oc(-c2ccccc2F)nc1CS(=O)CC(=O)NCCN1CCCCC1C (stereo unspecified),inactive,–
Cc1ccc(-c2csc(NNC(=O)c3ccccc3)n2)cc1,7.08 µM (active),–
Cc1cccc(NC(=S)N2CCCC(c3nc4ccccc4[nH]3)C2)c1 (stereo unspecified),–,5.42% [at 10 µM]
CC(C)c1ccc2c([Si](C)(C)C)c3c(nc2c1)-c1cccc(=O)n1C3,inactive,–
COc1ccc(CCNC(=S)NC(=O)/C=C/c2ccc(C)cc2)cc1OC,10 µM (active),–
Cc1ccc(SCC(=O)Nc2ncc(C)s2)cc1,inactive,–
CCc1c(C)c2ccc(OC3CCCCC3=O)cc2oc1=O (stereo unspecified),inactive,–
COc1cc(/C(=C/c2ccccc2)c2ccccc2)c2c(c1)oc1ccccc12,inactive,–
Cc1onc(-c2ccccc2)c1C(=O)Nc1ccccc1C#N,inactive,–
CCNC(=O)N1c2ccccc2Sc2ccccc21,–,-17% [at 10 µM]
COc1cc(OC)c(/C=N/NC(=O)c2ccc([N+](=O)[O-])cc2)cc1Br,inactive,–
O=C(c1cc(COc2ccc(F)cc2F)on1)N1CCOCC1,inactive,–
Oc1ccccc1C1=NN(c2ccccc2)C(c2ccccc2)C1 (stereo unspecified),inactive,–
Cc1ccc(CNC(=O)Cc2cn(C)c3ccccc23)cc1,inactive,–
O=C(Nc1cccc(NC(=O)c2ccccc2[N+](=O)[O-])c1)c1ccccc1Cl,inactive,–
Fc1cccc2ncnc(OCc3ccccc3)c12,inactive,–
Cc1ccc(Oc2ccc(N)cc2)cc1,inactive,–
CCCCn1c(N)c(N(CC)C(=O)c2ccccc2C(F)(F)F)c(=O)[nH]c1=O,inactive,–
CCC1(CC)NC(=O)N(Cc2nc3ccccc3s2)C1=O,3.55 µM (active),–
COc1ccc(NC(=O)COc2ccc(C(=O)c3ccc(F)cc3)cc2)cc1S(N)(=O)=O,inactive,–
COc1ccc(Cc2nc3ccc(C(=O)NCC4CCOCC4)cc3o2)cc1OC,inactive,–

SMILES,Potency,"activity, negative = inhibition"
CNC(=O)C(=O)N/N=C/c1ccccn1,inactive,–
COc1cc(C(=O)NCc2nnc(SCC(=O)Nc3nc4ccc(C)cc4s3)o2)cc(OC)c1OC,3.16 µM (active),–
Cc1ccc(OCCOCCOc2ccc(Br)cc2/C=N\NC(=O)c2ccncc2)cc1,25.1 µM (active),–
Cc1ccc(NC(=S)NC2CCCC2)cc1,11.2 µM (active),–
COc1ccccc1-c1sc2ccccc2c1-c1ccc(C(C)=O)cc1,inactive,–
CC(C)n1c(=S)[nH]c2cc(C(F)(F)F)ccc21,10 µM (active),–
COc1ccc(C/C(N)=N/OC(=O)c2ccco2)cc1OC,inactive,–
CC(CCc1ccc(O)cc1)NCc1ccc(Cl)cc1Cl (stereo unspecified),inactive,–
S=C(NCc1ccc(Cl)cc1)NC1CCCCC1,7.94 µM (active),–
CCn1c(SCC(=O)Nc2ccc(Br)cc2)nc2sc3c(c2c1=O)CCN(C)C3,inactive,–
CN(C(=O)CN1C(=O)/C(=C/c2ccc(Cl)cc2)SC1=S)C1CCS(=O)(=O)C1 (stereo unspecified),inactive,–
COc1ccc(C(=O)NC2CC(C)(C)Cc3c2cnn3-c2ccccc2C)o1 (stereo unspecified),inactive,–
COc1cccc(NC(=O)CCc2nnc3ccc(N4CCC(C)CC4)nn23)c1,inactive,–
COc1cc(NC(=O)CN2C(=O)NC(C)(c3ccc(OC(F)F)cc3)C2=O)cc(OC)c1OC (stereo unspecified),inactive,–
CCOc1ccc(N/C=C/C(=O)c2cc(OC)c(OC)c(OC)c2)cc1,inactive,–
CC1(C(=O)NCCc2c[nH]c3ccccc23)C=CC2(CCCCC2)N1C(=O)c1ccccc1 (stereo unspecified),inactive,–
C=CCn1cc(Cl)cc(C(=O)Nc2ccccc2)c1=O,inactive,–
CC1CCN(C(=O)/C(=C\c2ccccc2)NC(=O)c2ccccc2)CC1,inactive,–
FC(F)(F)c1cccc(N/N=C/c2ccccc2)c1,inactive,–
Cc1ccc(OCC(=O)Nn2cnc3ccccc32)cc1,inactive,–
COc1ccc(-n2ncc3c2CC(C)(C)CC3NC(=O)CCc2c(C)noc2C)cc1 (stereo unspecified),inactive,–
COc1ccc(CNC(=O)c2ccc(Br)s2)cc1OC,inactive,–

SMILES,Potency,"activity, negative = inhibition"
CCOC(=O)c1ccc2[nH]c3c(c2c1)CCCC3NC=O (stereo unspecified),inactive,–
COc1ccc(-c2cn(-c3ccc(OC)cc3)c(=S)[nH]2)cc1,1.41 µM (active),–
COc1ccc(NC(=O)C2CCC(CNC(=O)[C@@H]3Cc4ccccc4CN3)CC2)cc1 (stereo partly specified),inactive,–
O=C(COc1ccccc1Cl)N1CCCCCCC1,inactive,–
COc1cccc(NC(=O)CN(C)C(=O)c2ccccc2CCc2ccccc2)c1,inactive,–
CCOC(=O)c1ccc(NC(=O)c2nc[nH]c2C(=O)NCc2ccccc2)cc1,5.62 µM (active),–
CC(C)c1ccc(/C=C2\NC(=O)NC2=O)cc1,inactive,–
Cc1cc(N2CCCC2)n2nc(C)c(-c3ccccc3)c2n1,inactive,–
Cc1nn(CC(=O)NC2CCCCC2)c(=O)c2cccn12,inactive,–
O=C(COC(=O)c1cccs1)Nc1ccccc1Cl,inactive,–
CCC(=O)Nc1ccc2nn(-c3ccc(F)cc3)nc2c1,inactive,–
CC(NC(=O)C(=O)NN=C1CCC(C(C)(C)C)CC1)c1ccccc1 (stereo unspecified),inactive,–
Cc1ccc(-n2c(-c3ccc(Cl)cc3)n[nH]c2=S)cc1,2.51 µM (active),–
COc1ccc(C2(O)C(=O)Nc3ccccc32)cc1 (stereo unspecified),inactive,–
CCCN1C2CCCC1CC(NC(=O)NC13CC4CC(CC(C4)C1)C3)C2 (stereo unspecified),inactive,–
COc1ccc(-n2c(=S)[nH]c3sc4c(c3c2=O)CCc2ccccc2-4)cc1,0.251 µM (active),–
Cc1ccc(C(=O)NCCNC(=O)c2ccccc2)cc1,inactive,–
CCOC(=O)c1c(C)[nH]c(C)c1S(=O)(=O)NCCCc1ccco1,inactive,–
Cc1ccc(CSCC2Nc3ccc(C(=O)N4CCN(c5ccc(F)cc5)CC4)cc3NC2=O)cc1 (stereo unspecified),inactive,–
Cc1cccnc1CC(C)NC(=O)c1cc(COc2cncc(Cl)c2)on1 (stereo unspecified),inactive,–
Cc1cc(S(=O)(=O)NCc2ccccn2)c(Cl)cc1Cl,5.62 µM (active),–
CC(C)C[C@H](NC(=O)C1CC(=O)N(c2ccc3c(c2)OCCO3)C1)C(=O)NC1CCCC1 (stereo partly specified),inactive,–
